Test results taken from PubChem BioAssay.
Calls of active or inactive are those of the source.

Tests used:
[1] = tested on: Plasmodium falciparum Sir2 (PF13_0152, Sir2A); test: Plasmodium falciparum Sir2A binding compounds – biochemical, small-molecule microarray, 635 nm fluorescence, primary screen (AID 1098); details: fluorescence 635 nm, higher = more signal;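 also: score merges spot fluorescence intensity with its signal-to-noise ratio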
[2] = probe aDKK1 binding to arrayed compounds – biochemical, biotinylated probe, 635/667 nm fluorescence, primary screen (AID 1099); details: small-molecule microarray, higher = more signal;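 also: score merges 667nm spot fluorescence with signal to noise across triplicate slides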
[3] = probe aCHRDL2 binding to arrayed compounds – biochemical, biotinylated probe, 635/667 nm fluorescence, primary screen (AID 1100); details: small-molecule microarray, higher = more signal
[4] = change in splice reporter luminescence, either direction, cell-based, HEK293, spliceosome inhibition project, primary screen (AID 1101); details: HEK293 splicing luciferase reporter, 24 h, higher = more signal, called active from +8 up or from −8 down;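 also: HEK293 cells carrying a splicing-competent luciferase reporter gene; test concentration not given here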
[5] = biological target: Fibroblast growth factor 10 (Homo sapiens) (UniProt O15520); test: compounds binding fibroblast growth factor 10 – biochemical, small-molecule microarray, 635 nm fluorescence, primary screen (AID 1102); details: FGF10 binding, fluorescence 635 nm, higher = more signal
Sequence of Fibroblast growth factor 10 (Homo sapiens) (O15520 whole entry, looked up): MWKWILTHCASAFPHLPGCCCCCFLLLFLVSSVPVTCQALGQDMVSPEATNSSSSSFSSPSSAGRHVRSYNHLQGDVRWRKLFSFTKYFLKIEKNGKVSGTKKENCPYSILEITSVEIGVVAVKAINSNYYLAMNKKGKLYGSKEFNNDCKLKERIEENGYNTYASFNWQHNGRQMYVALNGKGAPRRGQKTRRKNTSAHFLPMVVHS

[6] = tested on: glycogen synthase kinase-3 (GSK3A per assay name; protocol says GSK3B); test: compounds binding glycogen synthase kinase-3 – biochemical, small-molecule microarray, 635 nm fluorescence, GSK3A, primary screen (AID 1103); details: fluorescence 635 nm, higher = more signal; also: the record names both GSK3A and GSK3B
[7] = biological target: Epidermal growth factor receptor (Homo sapiens) (UniProt P00533); test: compounds binding epidermal growth factor receptor – biochemical, small-molecule microarray, 635 nm fluorescence, primary screen (AID 1104); details: EGFR binding, higher = more signal;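 also: score merges 667 nm emission intensity with spot signal to noise over triplicate slides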
Sequence of Epidermal growth factor receptor (Homo sapiens) (P00533 whole entry, looked up): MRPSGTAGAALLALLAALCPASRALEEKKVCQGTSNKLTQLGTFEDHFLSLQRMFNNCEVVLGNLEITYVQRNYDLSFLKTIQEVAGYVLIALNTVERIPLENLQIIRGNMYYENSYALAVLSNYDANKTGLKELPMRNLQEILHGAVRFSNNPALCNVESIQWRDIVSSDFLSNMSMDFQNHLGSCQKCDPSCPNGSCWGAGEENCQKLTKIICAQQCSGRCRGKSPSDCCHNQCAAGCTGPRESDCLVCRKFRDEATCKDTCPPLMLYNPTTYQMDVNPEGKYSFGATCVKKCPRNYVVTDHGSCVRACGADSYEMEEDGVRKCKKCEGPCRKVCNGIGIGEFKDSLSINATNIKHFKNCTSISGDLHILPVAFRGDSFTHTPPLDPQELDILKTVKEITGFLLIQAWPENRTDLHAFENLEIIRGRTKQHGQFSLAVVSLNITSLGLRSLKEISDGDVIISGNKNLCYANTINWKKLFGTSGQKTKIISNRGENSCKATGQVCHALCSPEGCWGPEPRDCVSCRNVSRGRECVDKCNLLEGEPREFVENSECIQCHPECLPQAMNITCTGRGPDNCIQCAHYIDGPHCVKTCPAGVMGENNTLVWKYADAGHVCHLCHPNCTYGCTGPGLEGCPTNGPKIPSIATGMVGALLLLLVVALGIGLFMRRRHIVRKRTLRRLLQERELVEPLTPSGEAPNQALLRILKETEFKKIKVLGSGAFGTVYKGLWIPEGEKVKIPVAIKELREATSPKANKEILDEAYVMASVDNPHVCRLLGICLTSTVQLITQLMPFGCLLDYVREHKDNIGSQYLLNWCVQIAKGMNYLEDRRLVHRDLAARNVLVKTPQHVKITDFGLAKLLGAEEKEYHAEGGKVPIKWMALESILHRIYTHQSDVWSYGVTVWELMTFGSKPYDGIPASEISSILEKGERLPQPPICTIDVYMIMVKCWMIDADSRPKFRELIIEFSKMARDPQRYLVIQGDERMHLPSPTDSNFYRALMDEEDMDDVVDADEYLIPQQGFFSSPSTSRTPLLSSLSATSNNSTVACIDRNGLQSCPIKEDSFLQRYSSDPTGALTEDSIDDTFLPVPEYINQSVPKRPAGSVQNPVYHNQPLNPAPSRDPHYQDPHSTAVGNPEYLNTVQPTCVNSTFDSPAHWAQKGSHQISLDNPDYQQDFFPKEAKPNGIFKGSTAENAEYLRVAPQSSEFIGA

[8] = biological target: Follistatin-related protein 3 (Homo sapiens) (UniProt O95633); test: compounds binding follistatin-related protein 3 – biochemical, small-molecule microarray, 635 nm fluorescence, primary screen (AID 1105); details: FSTL3 binding, higher = more signal;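 also: score merges emission near 667 nm and signal to noise per printed spot across three slides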
Sequence of Follistatin-related protein 3 (Homo sapiens) (O95633 whole entry, looked up): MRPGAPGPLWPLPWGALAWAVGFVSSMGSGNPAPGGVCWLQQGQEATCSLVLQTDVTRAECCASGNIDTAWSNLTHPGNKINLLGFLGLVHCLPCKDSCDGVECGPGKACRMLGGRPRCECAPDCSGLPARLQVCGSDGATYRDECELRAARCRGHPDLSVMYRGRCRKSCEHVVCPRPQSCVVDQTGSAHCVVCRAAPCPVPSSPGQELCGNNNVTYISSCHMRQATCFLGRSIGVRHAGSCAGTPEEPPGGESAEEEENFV

[9] = biological target: Dickkopf-related protein 1 (Homo sapiens) (UniProt O94907); test: small molecules binding DKK1 protein – biochemical, small-molecule microarray, 635 nm fluorescence scan, primary screen (AID 1106); details: higher = more signal;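 also: score merges emission near 667 nm with signal to noise over three replicate slides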
Sequence of Dickkopf-related protein 1 (Homo sapiens) (O94907 whole entry, looked up): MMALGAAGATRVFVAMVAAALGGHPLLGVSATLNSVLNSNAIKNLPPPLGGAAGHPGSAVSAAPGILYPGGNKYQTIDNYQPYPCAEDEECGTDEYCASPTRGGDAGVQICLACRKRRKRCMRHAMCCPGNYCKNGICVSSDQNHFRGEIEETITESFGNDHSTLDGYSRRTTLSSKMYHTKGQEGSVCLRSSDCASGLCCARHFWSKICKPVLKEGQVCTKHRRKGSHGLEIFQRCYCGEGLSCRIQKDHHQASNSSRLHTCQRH

[10] = tested on: Inhibin beta A chain (activin A); test: small molecules binding activin A – biochemical, small-molecule microarray, 635 nm fluorescence scan, primary screen (AID 1107); details: INHBA, higher = more signal;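 also: mouse activin A protein probed at 4.33 µg/mL on printed slides; score merges bound-protein fluorescence near 667 nm with spot signal-to-noise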
[11] = tested on: Human papillomavirus type 1a protein E7 (residues 44-93); test: small molecules binding HPV E7 44-93 – biochemical, small-molecule microarray, residues 44-93, 635 nm fluorescence, primary screen (AID 1108); details: fluorescence 635 nm, higher = more signal;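 also: E7 fragment applied at 1 µg/mL in TBST for 1 h at 4 C; score combines spot fluorescence with its signal to noise ratio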
[12] = hepatitis C replication reporter changes, two-sided – Huh7 cells, luciferase reporter, HCV replication inhibitor project, primary screen (AID 1109); details: Huh7 HCV replicon luciferase reporter, 48 h; higher = more signal;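 also: huh7 hepatoma cells harbouring a luciferase neomycin HCV replicon reporter; luciferase luminescence as measure of HCV replicon replication; test concentration not given here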
[13] = biological target: Left-right determination factor 2 (Homo sapiens) (UniProt O00292); test: small molecules binding LEFTY2 protein – biochemical, small-molecule microarray, 635 nm fluorescence scan, primary screen (AID 1110); details: higher = more signal
Sequence of Left-right determination factor 2 (Homo sapiens) (O00292 whole entry, looked up): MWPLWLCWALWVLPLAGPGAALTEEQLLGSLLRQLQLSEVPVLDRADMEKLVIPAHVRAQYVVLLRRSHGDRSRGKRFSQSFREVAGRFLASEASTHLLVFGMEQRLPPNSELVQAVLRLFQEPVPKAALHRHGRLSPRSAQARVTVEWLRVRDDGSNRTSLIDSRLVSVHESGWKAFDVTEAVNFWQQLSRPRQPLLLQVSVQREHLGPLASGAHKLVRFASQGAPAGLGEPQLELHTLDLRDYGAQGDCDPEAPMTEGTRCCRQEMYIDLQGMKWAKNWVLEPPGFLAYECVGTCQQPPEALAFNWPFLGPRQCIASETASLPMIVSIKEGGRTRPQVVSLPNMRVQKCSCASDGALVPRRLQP

[14] = biological target: Calmodulin-1 (Homo sapiens) (UniProt P0DP23); test: small molecules binding calmodulin-1 with EGTA – biochemical, small-molecule microarray, Cy5-labelled CALM1, profiling panel (AID 1111); details: Cy5-CALM1 binding fluorescence, higher = more signal;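 also: labelled calmodulin applied in Tris saline Tween buffer holding calcium plus EGTA and DTT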
[15] = biological target: Calmodulin-1 (Homo sapiens) (UniProt P0DP23); test: small molecules binding Ca-loaded calmodulin-1 – biochemical, small-molecule microarray, Cy5-labelled CALM1, plus calcium, artefact control for SMM control-protein annotation, profiling panel (AID 1112); details: Cy5-CALM1 binding fluorescence, higher = more signal;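 also: score merges spot fluorescence with signal to noise from triplicate slides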
[16] = probe aWnt5a binding to arrayed compounds – biochemical, biotinylated probe, 635/667 nm fluorescence, primary screen (AID 1113); details: small-molecule microarray, higher = more signal;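 also: score merges 667 nm fluorescence intensity with signal-to-noise per printed feature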
[17] = probe aShh binding to arrayed compounds – biochemical, biotinylated probe, 635/667 nm fluorescence, primary screen (AID 1114); details: small-molecule microarray, higher = more signal;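 also: probe is biotin-labelled aShh protein from a stem cell growth factor screen; measures binding of labelled protein to compounds printed on the slide; score merges feature fluorescence at 667 nm with signal-to-noise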
[18] = probe aNog binding to arrayed compounds – biochemical, biotinylated probe, 635/667 nm fluorescence, primary screen (AID 1115); details: small-molecule microarray, higher = more signal;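 also: probe is biotinylated aNog protein used at 0.15 µg/mL for 1 h at 4 C; z-score combines 667 nm fluorescence of each spot with its signal to noise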
[19] = biological target: Torsin-1A-interacting protein 1 (Homo sapiens) (UniProt Q5JTV8); test: compound microarray binding of lysate hLAP1 – cell lysate, small-molecule microarray, COS7 lysate, 635/667 nm fluorescence, primary screen (AID 1116); details: 635 nm fluorescence, higher = more signal
Sequence of Torsin-1A-interacting protein 1 (Homo sapiens) (Q5JTV8 whole entry, looked up): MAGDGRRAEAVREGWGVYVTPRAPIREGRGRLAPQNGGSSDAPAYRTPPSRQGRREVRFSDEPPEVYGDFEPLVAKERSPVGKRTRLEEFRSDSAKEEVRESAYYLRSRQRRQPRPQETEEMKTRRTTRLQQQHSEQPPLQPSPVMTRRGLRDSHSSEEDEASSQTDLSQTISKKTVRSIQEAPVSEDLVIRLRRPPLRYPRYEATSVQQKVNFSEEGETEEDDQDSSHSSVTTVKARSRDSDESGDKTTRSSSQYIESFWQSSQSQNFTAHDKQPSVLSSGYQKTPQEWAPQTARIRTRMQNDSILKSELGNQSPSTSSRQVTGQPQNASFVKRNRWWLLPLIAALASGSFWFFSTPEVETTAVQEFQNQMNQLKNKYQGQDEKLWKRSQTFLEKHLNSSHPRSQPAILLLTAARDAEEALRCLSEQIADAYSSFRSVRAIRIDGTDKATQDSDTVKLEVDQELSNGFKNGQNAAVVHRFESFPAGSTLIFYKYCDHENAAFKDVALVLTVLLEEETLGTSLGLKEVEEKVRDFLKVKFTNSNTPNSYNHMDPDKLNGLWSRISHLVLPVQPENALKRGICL

[20] = biological target: Alpha-bungarotoxin (Bungarus multicinctus) (UniProt P60615); test: compounds binding labelled alpha-BTX control protein – biochemical, small-molecule microarray, Alexa647 label, 635/667 nm fluorescence, artefact control for SMM control protein annotation, profiling panel (AID 1117); details: alpha-BTX-A647 binding fluorescence, higher = more signal
Sequence of Alpha-bungarotoxin (Bungarus multicinctus) (P60615 whole entry, looked up): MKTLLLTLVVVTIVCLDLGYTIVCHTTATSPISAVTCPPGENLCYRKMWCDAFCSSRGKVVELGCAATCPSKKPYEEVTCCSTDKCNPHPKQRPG

SMILES | composite z-score [1] | composite z-score [2] | composite z-score [3] | z-score [4] | composite z-score [5] | composite z-score [6] | composite z-score [7] | composite z-score [8] | composite z-score [9] | composite z-score [10] | composite z-score [11] | z-score [12] | composite z-score [13] | composite z-score [14] | composite z-score [15] | composite z-score [16] | composite z-score [17] | composite z-score [18] | composite z-score [19] | composite z-score [20]
O=C1C[C@@](C(=O)NCC(F)(F)F)(c2ccc([N+](=O)[O-])cc2)[C@@H](c2ccc(CO)cc2I)N1C1CCCCC1 | 0.47 | 0.0918 | 0.574 | 0.0169 (inactive) | 1.09 | 1.18 | 0.515 | 0.995 | 0.155 | 0.539 | 1.47 | -2.54 | 0.386 | 0.511 | 0.074 | -0.0758 | -0.181 | 0.437 | 1.62 | 0.0759
CC(C)CNC(=O)[C@@]1(Cc2ccccc2I)c2ccccc2C(=O)N(C2CCCCC2)[C@H]1c1ccc(CO)cc1 | 1.53 | 0.778 | 1.02 | 1.14 (inactive) | 0.51 | -0.218 | -0.272 | 0.248 | -0.271 | 0.504 | 0.63 | -1.62 | -0.294 | 0.424 | 0.349 | 0.0477 | 0.199 | -0.237 | 0.961 | 3
COC(=O)[C@]1(CCC(=O)OC(C)(C)C)N=C(c2ccc(OCCCO)cc2)O[C@@H]1c1ccccc1CN=[N+]=[N-] | 1.09 | 1.09 | 1.07 | -1.03 (inactive) | 0.432 | -0.109 | -0.843 | -0.307 | -0.696 | 0.26 | -0.0058 | -3.32 | -0.684 | 0.884 | 0.367 | -0.0045 | 0.147 | 0.977 | 0.157 | 0.869
[N-]=[N+]=NCc1ccccc1[C@@H]1OC(c2ccc(OCCCO)cc2)=N[C@]1(Cc1ccccc1)C(=O)NCC(O)CO (stereo not given in full) | 0.62 | 0.914 | 0.956 | 0.371 (inactive) | 0.899 | 0.0871 | -0.519 | -1.19 | -0.889 | 0.68 | -0.0042 | -1.16 | -0.559 | 0.168 | 0.305 | 0.262 | 0.559 | 1.99 | 1.95 | 2.68
O=C1N[C@@H](Cc2ccccc2)C(=O)N2[C@@H]1C[C@@H](C(=O)O)[C@H]2c1cccc(OCCO)c1 | 1.56 | 0.0092 | 0.18 | 0.152 (inactive) | 1.45 | 1.29 | 0.334 | 0.798 | 1.18 | 0.806 | 1.3 | 2.89 | 0.941 | -0.657 | 0.465 | -0.176 | -0.243 | -0.199 | 0.49 | 1.14
